Reference: ChEMBL document CHEMBL4513216, “Probing the Open Global Health Chemical Diversity Library for Multistage-Active Starting Points for Next-Generation Antimalarials” (ACS Infect Dis, 2020)
About 8,600 (12%) of roughly 69,000 compounds showed an effect of 50% or more. Only a selection was taken, and strong results are over-represented in it overall.

System: Plasmodium berghei
Experiment: Screen against P. berghei liver stage (PbLuc), transformed with Luciferase, at 10uM
Type: functional, HepG2
Details: tested at 10 uM

Q: For `Cc1cccc(C(=O)N(CC(=O)O)CC(C)C)c1`, which INHIBITION is on record?
A: 28.1%

Q: `Cc1ccsc1C(=O)NC1CCN(c2cnn(C)c2)C1=O` (configuration not stated) was tested. Which INHIBITION did it give?
A: 65.5%

Q: How did the INHIBITION turn out when `Cc1ccc(CN2Cc3ccnn3CC(C(=O)NCC3CC3)C2)o1` (configuration not stated) was run?
A: -31%

Q: With `CC(=O)c1ccc(CNC(=O)c2cc(C#N)cn2C)nc1C` as the compound, how does the INHIBITION read?
A: 12%

Q: How did the INHIBITION turn out when `CN(C)CCN1C(=O)CCCC12CCCN(C(=O)c1ccncc1)C2` (configuration not stated) was run?
A: 5.68%

Q: For `Cc1noc(C)c1CN1CCOC2(CCCN(c3ncccn3)C2)C1` (configuration not stated), which INHIBITION is on record?
A: -21.1%

Q: How did the INHIBITION turn out when `N#Cc1cc(NC(=O)c2ccccn2)ccc1N1CCC(O)CC1` was run?
A: -5.25%

Q: For `Cc1nnc2n1CCN(C(=O)c1ccc(Cn3cccc3)cc1)C2`, which INHIBITION is on record?
A: -18.52%

Q: `CN(CCCNC(=O)C1CCc2cn[nH]c2C1)c1ccc(F)cc1` (configuration not stated) was tested. Which INHIBITION did it give?
A: 31.2%

Q: `Cn1nc(C2CCN(C(=O)c3cccs3)CC2)c2cccnc21` was tested. Which INHIBITION did it give?
A: 47.2%

Q: Which INHIBITION does the source give for `CC(C)=CCN1CCN(CCCc2ccccc2)[C@H]2CS(=O)(=O)C[C@H]21` here?
A: 51.3%

Q: With `Cc1nc(CN(C)C2CCN(Cc3ccc(Cl)s3)C2)no1` (configuration not stated) as the compound, how does the INHIBITION read?
A: -35.7%

Q: For `N[C@H]1CN(C(=O)CCCc2ccc(F)cc2)C[C@@H]1C1CC1`, which INHIBITION is on record?
A: 25.1%

Q: For `CC(=O)N1CCC2(CCN(C(=O)c3ccc(F)c(C(F)(F)F)c3)CC2)C1`, which INHIBITION is on record?
A: 6.6%

Q: `COc1ccc(-c2nc(CN3CCN(CCO)CC3)co2)cc1` was tested. Which INHIBITION did it give?
A: 59.7%

Q: With `Cc1cc(C)n2ncc(CN3CCC(n4cc(CCO)nn4)CC3)c2n1` as the compound, how does the INHIBITION read?
A: 58.6%

Q: How did the INHIBITION turn out when `Cc1cc(Br)c(O)c(C(=O)N2CCC(CN3CCCCCC3)CC2)c1` was run?
A: 28.1%

Q: How did the INHIBITION turn out when `NC(=O)COc1ccc(CNCc2cc(F)cc(F)c2)cc1` was run?
A: -28%

Q: For `O=c1[nH]c2c(c(=O)n1C1CCCCC1)CCC2NCc1ccccc1` (configuration not stated), which INHIBITION is on record?
A: 52.1%

Q: Which INHIBITION does the source give for `O=C(CCCNCc1ccccc1)N1CCCn2cncc2C1` here?
A: 30.9%

Q: How did the INHIBITION turn out when `COc1ncnc(N)c1CNCCc1ccc(-n2cccn2)cc1` was run?
A: 16.8%

Q: For `Cc1ccc(C(N)c2cccc(S(C)(=O)=O)c2)cc1` (configuration not stated), which INHIBITION is on record?
A: 38.7%

Q: How did the INHIBITION turn out when `Cc1nc(CCN)cc(N2CCOc3ccc(Cl)cc3C2)n1` was run?
A: -43.5%

Q: For `COc1ccccc1CN(C)C(=O)C[S+]([O-])Cc1cc(C)on1` (configuration not stated), which INHIBITION is on record?
A: 5.29%

Q: How did the INHIBITION turn out when `CC(=O)N1CCC2(CCCN(S(=O)(=O)c3ccccc3)C2)C1` (configuration not stated) was run?
A: -60.3%

Q: How did the INHIBITION turn out when `Cc1cc(C(=O)N2CCc3nc(N4CCOCC4)nc(C)c3C2)c(C)o1` was run?
A: 55.7%

Q: With `COCCN1CCN(Cc2c(C)noc2C)Cc2ccc(C)nc21` as the compound, how does the INHIBITION read?
A: 33%

Q: `CC(c1ccccc1Cl)N(C)Cc1nc2c(cnn2C)c(=O)[nH]1` (configuration not stated) was tested. Which INHIBITION did it give?
A: 16.165%

Q: How did the INHIBITION turn out when `COCCN(Cc1ccoc1)S(=O)(=O)c1ccc(F)c(Cl)c1` was run?
A: -31.7%

Q: With `CN(C)C(=O)CCCS(=O)(=O)Cc1cc(Cl)c2c(c1)OCO2` as the compound, how does the INHIBITION read?
A: 30.6%

Q: `CCn1ncc2c1C(COCC1CC1)N(Cc1cnn(C)c1)CC2` (configuration not stated) was tested. Which INHIBITION did it give?
A: -44.2%

Q: For `Cc1nnc(CN2CCCC2c2c(C)nn(C)c2Cl)o1` (configuration not stated), which INHIBITION is on record?
A: 16.9%

Q: `COC(=O)Cn1c(=O)[nH]c2cn(-c3cccc(C)c3)c(=O)n21` was tested. Which INHIBITION did it give?
A: -9.39%

Q: How did the INHIBITION turn out when `Cc1csc2ncnc(N3CCCC(Cn4cc(C(C)(C)O)nn4)C3)c12` (configuration not stated) was run?
A: 48.5%

Q: `c1nc2n(c1CN1CCCCC1)CCN(C1CCOC1)CC2` (configuration not stated) was tested. Which INHIBITION did it give?
A: -33.9%

Q: Which INHIBITION does the source give for `O=C(c1ccnnc1)N1C[C@H](OCC2CC2)[C@H]2COC[C@H]21` here?
A: -2.25%

Q: With `Cn1cnc(-c2nc(C(=O)NCC3CCCO3)c3ccccn23)c1` (configuration not stated) as the compound, how does the INHIBITION read?
A: 4.08%

Q: `CC(C)c1cc(C(=O)N2CCC3(CCc4ccccc4C(=O)N3)C2)no1` (configuration not stated) was tested. Which INHIBITION did it give?
A: 2.415%

Q: `CS(=O)(=O)c1ccc(NCCC2CCCO2)c(S(C)(=O)=O)c1` (configuration not stated) was tested. Which INHIBITION did it give?
A: 15.2%

Q: For `Cc1cc(N2CCCC(O)(CN(C)C)C2)c2cc3c(cc2n1)OCO3` (configuration not stated), which INHIBITION is on record?
A: 11.6%

Q: For `CCS(=O)(=O)NCc1nc(C)cc(N2CCOCC2)n1`, which INHIBITION is on record?
A: 65.2%

Q: How did the INHIBITION turn out when `O=C(c1cncs1)N1CCOC(c2cc(CCO)[nH]n2)C1` (configuration not stated) was run?
A: -4.5%

Q: How did the INHIBITION turn out when `Cc1ncsc1CN1CCOC(C)(C(N)=O)C1` (configuration not stated) was run?
A: 15.5%

Q: For `C[C@@H]1CN(Cc2nc(C(N)=O)no2)CC[C@@]1(O)C1CC1`, which INHIBITION is on record?
A: 6.26%

Q: For `CC(=O)N(Cc1noc(C2CC2)n1)C1CCN(CC(=O)NC2CC2)C1` (configuration not stated), which INHIBITION is on record?
A: -11.9%

Q: With `COc1cccc(Cn2ncnc2COC(C)C)c1` as the compound, how does the INHIBITION read?
A: -16.1%

Q: How did the INHIBITION turn out when `Cc1cccc(CN2CCc3nnc(Cn4cccc4)n3CC2)n1` was run?
A: 23.5%

Q: With `O=C(c1cc(Cl)c[nH]1)N(CCCO)Cc1cccnc1` as the compound, how does the INHIBITION read?
A: 39%

Q: With `CN(C(=O)c1ccc(C#N)cc1)C1CCN(c2ccccn2)CC1` as the compound, how does the INHIBITION read?
A: -39.5%

Q: For `COc1cc(CNCc2c(C(C)C)nn(C)c2N(C)C)ccn1`, which INHIBITION is on record?
A: 33.3%

Q: For `Cc1ccc(C(=O)NCC(O)c2cnn(C)c2)c(Br)c1` (configuration not stated), which INHIBITION is on record?
A: 29.7%

Q: `Cn1cnnc1C1CCN(C(=O)CCCOCc2ccccc2)CC1` was tested. Which INHIBITION did it give?
A: 43.2%

Q: For `Cc1cc(C)c(CNC(=O)NCC(O)c2cccc(F)c2)c(=O)[nH]1` (configuration not stated), which INHIBITION is on record?
A: 27.9%

Q: Which INHIBITION does the source give for `COc1c(C2CCCN2CC(=O)N(C)Cc2ccco2)c(C)nn1C` (configuration not stated) here?
A: 89.4%

Q: `COCC(=O)NCc1nn(CCN2CCCC2)c(=O)c2ccccc12` was tested. Which INHIBITION did it give?
A: 31.3%

Q: Which INHIBITION does the source give for `O=C(c1ccncc1F)N1CC[C@@H]2CN(c3ncccn3)CCO[C@@H]2C1` here?
A: -1.55%

Q: With `COCCNC(=O)c1ccc(C)c(-n2cccc2)c1` as the compound, how does the INHIBITION read?
A: -15%

Q: `CSCCNC(=O)c1ccc(OC2CCN(CC(C)(C)C)CC2)c(Cl)c1` was tested. Which INHIBITION did it give?
A: 52.4%

Q: Which INHIBITION does the source give for `Cc1cc(C)nc(N2CCC(c3c(C(N)=O)sc4ccccc34)C2)n1` (configuration not stated) here?
A: -14.2%

Q: With `c1ccc(CNc2ccccc2N2CCCC2)nc1` as the compound, how does the INHIBITION read?
A: 74.8%

Q: With `CSc1nccc(N2CCC(NCc3ccc4nsnc4c3)CC2)n1` as the compound, how does the INHIBITION read?
A: 76.9%

Q: How did the INHIBITION turn out when `CCN(CC)C(=O)c1nnsc1-c1ccc(Cl)cc1` was run?
A: 33.9%

Q: `CCn1cnnc1CNC(=O)c1ccc(Br)cc1F` was tested. Which INHIBITION did it give?
A: 56.5%

Q: For `COC1(CNC(=O)c2ccc3nsnc3c2)CCSC1` (configuration not stated), which INHIBITION is on record?
A: -3.83%

Q: For `O=C(NCc1cn2c(n1)CN(Cc1ccccn1)CC2)C1CCC1`, which INHIBITION is on record?
A: -8.94%

Q: For `Cn1cc(C2CCCN2C(=O)COCCOc2ccccc2)cn1` (configuration not stated), which INHIBITION is on record?
A: 44.1%

Q: `Cc1nnc([C@H]2C[C@H]3OCC[C@H]3N(S(=O)(=O)C3CC3)C2)o1` was tested. Which INHIBITION did it give?
A: 26%
